From PubChem
Anthrax LF inh2: Bacillus anthracis LF protease inhibitors, primary screen, biochemical, multiplex microsphere, MLPCN library | AID 588501, 2011 | actives 0.12% (n = 360,000) | inhibition, % at 10 µM | multiplex microsphere protease cleavage assay | Lethal factor (Bacillus anthracis), P15917
BoNT F protease: BoNT/F light chain protease inhibitors, primary screen, biochemical, flow cytometry, MLPCN library | Multiplex microsphere protease cleavage assay | inhibition, % at 10 µM | actives 0.22% (n = 360,000) | AID 588497, 2011; in the data active = inhibition above about 35%, passing the limit was not always enough; inconclusive = no clear call, values can overlap the other calls
SARS 3CLpro inh: SARS-CoV 3CLpro protease inhibitors, primary screen, biochemical, quenched FRET | inhibition, % at 6 µM | AID 1706, 2009 | recombinant SARS-CoV 3CLpro, quenched FRET peptide cleavage | actives 0.14% (n = 290,000); in the data active = inhibition above about 12%
BoNT A protease: BoNT/A light chain protease inhibitors, primary screen, biochemical, flow cytometry, MLPCN library; multiplex microsphere protease substrate cleavage; inhibition, % at 10 µM; Botulinum neurotoxin type A light chain protease (Clostridium botulinum A str. ATCC 3502); actives 0.17% (n = 360,000)
Bead autofluor: flagged as autofluorescent in microsphere protease counterscreen. compound autofluorescence counterscreen, microsphere flow cytometry; active compounds read high. fluorescence intensity (test concentration not listed). actives 3.1% (n = 360,000); in the data active = fluorescence intensity above about 16000; inconclusive = no clear call, values can overlap the other calls
VHR inh abs: VHR1 phosphatase inhibitors, primary screen, biochemical, absorbance, uHTS; Dual specificity protein phosphatase 3 (Homo sapiens), P51452; recombinant VHR phosphatase, pNPP absorbance; inhibition, % at 13.3 µM; actives 0.52% (n = 290,000); AID 1654, 2009; in the data active = inhibition above about 50%
Each line names hits and unclear results; the compound was inactive in the other large screens. Compounds with a hit are over-represented: about 3.9% of the library has one in this group of screens. Rule as the data show it, unless noted: active = inhibition above about 30%; inconclusive = no clear call, values can overlap the other calls; inactive = below that.

O=C(CSc1nnc(-c2ccc(Cl)cc2)n1-c1ccccc1)N/N=C/c1ccccc1C(=O)O	BoNT F protease 40.6
Cc1nc2nc(CCc3ccccc3)nn2c(C)c1Cl	none
CCCn1ncc(CN2CCC(n3nccc3NC(=O)CCc3ccccc3)CC2)c1C	none
CCOC(=O)C(O)(c1ccc(NC(=O)NC2CCCCC2)cc1)C(F)(F)F (stereo not drawn)	Bead autofluor 23646
Cc1nc(NC(=O)COc2ccccc2)sc1C(=O)Nc1cccc(Cl)c1	BoNT A protease inconclusive, Bead autofluor 24209
O=C1/C(=C\c2ccccc2)CCc2c1[nH]c1ccccc21	Bead autofluor 23509
Cc1c(C(=O)N2CCCCC2)c(S(=O)(=O)N(C)Cc2ccccc2)c(C)n1C	VHR inh abs 54
Cc1ccc(-c2nnc(N3CCN(C(=O)COc4ccccc4)CC3)c3ccccc23)cc1	Bead autofluor 16269
CSc1nc2ccc3nc(NC(=O)c4cccs4)sc3c2s1	none
CCOC(=O)[C@]12CCC=C1N(Cc1ccccc1)C(=O)[C@H](CC(=O)NCc1cccc(C(F)(F)F)c1)C2	none (no result: SARS 3CLpro inh, VHR inh abs)
COc1ccc(C(C)(O)c2nc(-c3cccc(NC(C)=O)c3)cs2)cc1 (stereo not drawn)	none (no result: SARS 3CLpro inh, VHR inh abs)
O=C(NCc1ccc(F)cc1)c1cc(-c2ccco2)on1	Bead autofluor 23399
COc1ccc(NC2CCCN(C(=O)c3ccc4nc(C)c(C)nc4c3)C2)cc1OC (stereo not drawn)	none
CN(Cc1cnn(Cc2ccccc2)c1)C(=O)CN=C1NS(=O)(=O)c2ccccc21	none (no result: SARS 3CLpro inh, VHR inh abs)
Cn1nc(-c2ccccc2)cc1NC(=O)[C@@H]1O[C@H](CO)[C@H](O)[C@H](O)[C@H]1O	none (no result: SARS 3CLpro inh, VHR inh abs)
CC(C)NC(=S)N/N=C/c1c[nH]c2ccccc12	none
Cc1oc(-c2ccccc2F)nc1CN1CCC(C(=O)NCc2cccs2)CC1	Bead autofluor 21985
O=C1c2cc(Br)ccc2N(Cc2ccc(Br)cc2)S(=O)(=O)C1c1cc(Cl)c(Cl)cc1[N+](=O)[O-] (stereo not drawn)	none (no result: SARS 3CLpro inh, VHR inh abs)
CCCCc1ccc(-c2nc(-c3ccncc3)no2)cc1	none
Cc1ccc(C)c(C(=O)COC(=O)c2ccccc2N2C(=O)C3C4CCC(C4)C3C2=O)c1 (stereo not drawn)	BoNT A protease inconclusive, Bead autofluor 20251
O=S(=O)(Nc1ccccn1)c1ccc(Cl)cc1	Bead autofluor 23792
CN(C)CCNc1nc2sc3c(c2c(=O)n1-c1ccc(F)cc1)CCCCC3	none
O=C(Cn1cc(COc2c(F)c(F)cc(F)c2F)nn1)c1ccc(O)cc1	none (no result: SARS 3CLpro inh, VHR inh abs)
N#C/C(=C\c1ccc(-c2ccccc2)o1)C(=O)Nn1cnnc1	VHR inh abs 57
Cc1sc2nc(SCC(=O)c3cccs3)n(Cc3ccco3)c(=O)c2c1C	Bead autofluor 22489
CS(=O)(=O)N1CCN(C(=O)c2ccc(Cl)s2)CC1	none
CCOC(=O)C1CCN(S(=O)(=O)c2ccc(-c3ccc(=O)[nH]n3)o2)CC1	VHR inh abs 51 (no result: Anthrax LF inh2, BoNT F protease, BoNT A protease, Bead autofluor)
O=C(Nc1ccc(-n2cnnn2)cc1)C1CCCCC1	VHR inh abs 52
O=C(CN(c1ccccc1)S(=O)(=O)c1ccc(F)cc1)NCc1cccs1	none (no result: SARS 3CLpro inh, VHR inh abs)
COc1ccc(CCN2CC(C(=O)N(C)CCOc3ccccc3)CCC2=O)cc1 (stereo not drawn)	none
Cc1ccc(NC(=O)N2CCCc3ccccc32)cc1C	VHR inh abs 53
Cc1ccc(/C=C2/CCc3c([nH]c4ccccc34)C2=O)cc1	Bead autofluor 23420
CCSc1nnc(NC(=O)C(C)C)s1	none
CC(=O)Nc1ccc2c(c1)C(=O)c1ccc(Cl)cc1-2	none (no result: SARS 3CLpro inh, VHR inh abs)
Cc1cccc(NC(=O)C2CCCN2C(=O)OCC(C)C)c1C (stereo not drawn)	Bead autofluor 21398
CC(C)Cn1c(N)c(C(=O)CSc2nnc(-c3ccco3)n2C)c(=O)n(C)c1=O	none (no result: SARS 3CLpro inh, VHR inh abs)
Cn1c2ccccc2c2nnc(SC3CCOC3=O)nc21 (stereo not drawn)	Bead autofluor 23365
Cn1nnnc1SCCNCc1ccccc1OCc1ccc(F)cc1	none
O=C(CCSc1nnc2scc(-c3ccccc3)n12)NCc1ccc2c(c1)OCO2	Bead autofluor 16498
C=C1CC2C=C(NC(C)=O)CC(C1)C2 (stereo not drawn)	Bead autofluor 22238
Cc1cc(C)n(-c2nc3ccccc3c(=O)n2OCC(C)C)n1	none
CCOC(=O)N1CCN(S(=O)(=O)N2CCCC(C(=O)NCCc3ccc(OCC)c(OCC)c3)C2)CC1 (stereo not drawn)	VHR inh abs 57
CCCCNC(=O)COC(=O)c1ccc(NS(=O)(=O)c2ccc3c(c2)OCCO3)cc1	Bead autofluor 21536
CCOC(=O)N1CCC(NC(=O)Cn2c3ccccc3c3cn[nH]c(=O)c32)CC1	none (no result: Anthrax LF inh2, BoNT F protease, BoNT A protease, Bead autofluor)
O=C(O)C1CCCN1S(=O)(=O)c1ccccc1 (stereo not drawn)	Bead autofluor 20858
N=c1c2c(ncn1CCN1CCOCC1)Oc1ccc3ccccc3c1C2c1ccccc1 (stereo not drawn)	Bead autofluor inconclusive, VHR inh abs 55
O=C1/C(=C\c2ccc(Cl)c(Cl)c2)N2CCC1CC2	Anthrax LF inh2 32, BoNT F protease inconclusive
O=C1C(Cl)=C(Nc2cccc(O)c2)C(=O)N1Cc1ccccc1	none
O=C(c1ccc2c(c1)OCCO2)N1CCCC(CNS(=O)(=O)c2cccs2)C1 (stereo not drawn)	none
Cc1ccc(S(=O)(=O)N(CC(=O)NCC2CCCO2)c2cccc([N+](=O)[O-])c2)cc1 (stereo not drawn)	none
COc1ccc(C2CC(C(F)(F)F)n3nc(C(N)=O)c(Cl)c3N2)cc1OC (stereo not drawn)	Bead autofluor 20210
C/C=C/c1ccc(OCCCCN2C(=O)NC(C)(C)C2=O)c(OC)c1	none
CC12CCC(C(=O)NCCCN3CCOCC3)(OC1=O)C2(C)C (stereo not drawn)	Bead autofluor 22515
Cc1nn(C)cc1CN(C)C(=O)c1cc2nc(-c3ccco3)cc(C(F)(F)F)n2n1	none
COC(=O)[C@H](C)NC(=O)NC(C)CCc1ccccc1 (stereo partly drawn)	Bead autofluor 21607
Cc1ccc(NC(=O)CSc2nnc(-c3ccccc3Br)o2)cc1C	none
Cc1ccc(OCCSc2nc3ccccc3n2CC(=O)O)cc1C	none (no result: Anthrax LF inh2, BoNT F protease, BoNT A protease, Bead autofluor)
CC(=O)C1C(c2ccncc2)NC(=O)NC1(O)C(F)(F)F (stereo not drawn)	Bead autofluor 22926
COc1cccc(-c2ccc(=O)n(CC(=O)NCCN3CCOCC3)n2)c1	Bead autofluor 25197
CCOC(=O)c1c(C)n(CCN2CCN(C)CC2)c2ccc(OC)cc12	Bead autofluor 20539
COc1cc(C(=S)N2CCCC2)cc(OC)c1O	Bead autofluor 20756
CC(=O)N1CCc2cc(S(=O)(=O)CCC(=O)N(C)c3cc(C)ccc3C)ccc21	none
CCN(CC)C(=O)CN(c1ccc2c(c1)OCO2)S(C)(=O)=O	none
Cc1ccccc1C(=O)NCCNc1ccc([N+](=O)[O-])cc1	none
COc1cccc(C2CC(c3ccccc3)Nc3ncnn32)c1 (stereo not drawn)	Bead autofluor 22399
